According to PubChem BioAssay (Tox21):
Results filed as inconclusive are left out. The source made the active and inactive calls. Unless noted, calls come from the whole dose curve; as a rule, active = well fitted curve in the direction sought with a large enough effect in the repeat runs; inconclusive = weak or mixed curves; inactive = no such curve, though single readings can be large; an effect the other way counts as inactive or inconclusive.

Test system: not listed separately
Test: qHTS assay to identify small molecule antagonists of the estrogen related receptor (ERR) signaling pathway (AID 1224819; note: nearly all actives have a fitted effect of over 50% in size; note: potency is the fitted concentration of half-maximal effect;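 for activity change, negative = inhibition: luminescence from an ERR-driven luciferase reporter measured with One-Glo reagent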)
Conditions: ERR reporter cell line, luciferase inhibition; series mostly up to 46.1 µM; activity change, negative = inhibition: at the top concentration
Text: National Center for Advancing Translational Sciences [NCATS]
NIH Chemical Genomics Center [NCGC]
U.S. Environmental Protection Agency [EPA]
National Institutes of Environmental Health Sciences [NIEHS]
National Toxicology Program [NTP]
U.S. Food and Drug Administration [FDA]
Estrogen related receptors (ERRs), the first orphan nuclear receptors discovered, play an important role in the control of cellular energy metabolism. ERRs are required for high-energy production in response to the environmental challenges. ERR-alpha was also identified as an adverse marker for breast cancer progression; ERR-alpha-positive tumors have a poor prognosis. To screen and to identify environmental compounds that perturb the ERR signaling pathways could provide valuable information for potential therapeutic or preventive measures in the treatment of metabolic disease. For identifying ERR antagonists, ERR cell line (provided by NTP) has been used to screen LOPAC library.
Tox21 Assay Protocol Summary:
The ERR cells were dispensed at 2,000 cells/5 ul/well in 1536-well white plates using a Multidrop dispenser. After the assay plates were incubated at a 37 C/5% CO2 incubator for 6 hours, 23 nL of compounds dissolved in DMSO, positive and negative controls or DMSO only was transferred to the assay plate by a pin tool. The plates were incubated at 37 C for 18 hours. 4 ul/well of One-Glo reagent was added into the assay plates using a Flying Reagent Dispenser. After 30 min incubation at room temperature, the luminescence intensity in the plates was measured using a ViewLux plate reader.
% is set by controls: 0 for no effect and ±100 for the full control effect.

Q: Which “activity change, negative = inhibition” value does the source give for `CCOC(=O)C(C)(C)Oc1ccc(Cl)cc1` here?
A: 11.9% (inactive)

Q: Which Potency does the source give for `C[C@]12CC[C@@H]3c4ccc(O)cc4C[C@@H](CCCCCCCCCS(=O)CCCC(F)(F)C(F)(F)F)[C@H]3[C@@H]1CC[C@@H]2O` (stereo not given in full) here?
A: 7.22 µM (active)

Q: For `NC(=O)N/N=C/c1ccc([N+](=O)[O-])o1`, which “activity change, negative = inhibition” value is on record?
A: -25.6% [at 92.2 µM] (inactive)

Q: Which “activity change, negative = inhibition” value does the source give for `CC(C)Cc1ccc(C(C)C(=O)O)cc1` (stereo not given) here?
A: 6.52% (inactive)

Test system: not listed separately
Test: qHTS assay to identify small molecule agonists of the estrogen related receptor (ERR) signaling pathway (AID 1224820)
Conditions: ERR reporter cell line, luciferase agonist mode; series mostly up to 46.1 µM; activation: at the top concentration
How it was run: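 ERR reporter cells (NTP line) plated 2,000/well, incubated 6 h at 37 C/5% CO2, then pinned with compounds in DMSO and held 18 h at 37 C. One-Glo added; luminescence read after 30 min at room temperature.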

Q: With `CCOC(=O)C(C)(C)Oc1ccc(Cl)cc1` as the compound, how does the “activation” value read?
A: 8.42% (inactive)

Q: With `C[C@]12CC[C@@H]3c4ccc(O)cc4C[C@@H](CCCCCCCCCS(=O)CCCC(F)(F)C(F)(F)F)[C@H]3[C@@H]1CC[C@@H]2O` (stereo not given in full) as the compound, how does the “activation” value read?
A: -53.8% (inactive)

Q: With `NC(=O)N/N=C/c1ccc([N+](=O)[O-])o1` as the compound, how does the “activation” value read?
A: -27.9% [at 92.2 µM] (inactive)

Q: With `CC(C)Cc1ccc(C(C)C(=O)O)cc1` (stereo not given) as the compound, how does the “activation” value read?
A: 7.65% (inactive)

Test system: estrogen-related receptor alpha (ERRalpha) with PGC-1alpha coactivator, human
Test: qHTS assay to identify small molecule antagonists of the estrogen related receptor signaling pathway with the pleiotropic PPARgamma coactivator (PGC) (AID 1224821; calls by dose curve;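 note: lower luminescence signal means antagonism of PGC/ERR signalling; nearly all actives have a fitted effect of over 50% in size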)
Conditions: ERR/PGC reporter cell line, luciferase, antagonist mode; series mostly up to 46.1 µM; activity change, negative = inhibition: at the top concentration
How it was run: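 Cells engineered for PGC/ERR signalling (line from NTP) were plated 6 h at 37 C/5% CO2, then exposed to DMSO-dissolved compound for 18 h at 37 C. Luciferase activity was read by One-Glo luminescence after 30 min at room temperature.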

Q: Which “activity change, negative = inhibition” value does the source give for `CCOC(=O)C(C)(C)Oc1ccc(Cl)cc1` here?
A: 6.61% (inactive)

Q: For `NC(=O)N/N=C/c1ccc([N+](=O)[O-])o1`, which “activity change, negative = inhibition” value is on record?
A: 1.55% [at 92.2 µM] (inactive)

Q: With `CC(C)Cc1ccc(C(C)C(=O)O)cc1` (stereo not given) as the compound, how does the “activity change, negative = inhibition” value read?
A: 6.86% (inactive)

Test system: not listed separately
Test: qHTS assay to identify small molecule agonists of the estrogen related receptor signaling pathway with the pleiotropic PPARgamma coactivator (PGC) (AID 1224823)
Conditions: ERR/PGC reporter cell line, luciferase agonist mode; series mostly up to 46.1 µM; activation: at the top concentration
How it was run: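 PGC/ERR reporter cells were seeded, rested 6 h at 37 C/5% CO2, then exposed to compounds in DMSO by pin transfer for 18 h at 37 C. Luciferase activity was read as luminescence after One-Glo reagent and 30 min at room temperature.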

Q: With `CCOC(=O)C(C)(C)Oc1ccc(Cl)cc1` as the compound, how does the “activation” value read?
A: 2.27% (inactive)

Q: Which “activation” value does the source give for `C[C@]12CC[C@@H]3c4ccc(O)cc4C[C@@H](CCCCCCCCCS(=O)CCCC(F)(F)C(F)(F)F)[C@H]3[C@@H]1CC[C@@H]2O` (stereo not given in full) here?
A: -11.2% (inactive)

Q: With `NC(=O)N/N=C/c1ccc([N+](=O)[O-])o1` as the compound, how does the “activation” value read?
A: -3.7% [at 92.2 µM] (inactive)

Q: Which “activation” value does the source give for `CC(C)Cc1ccc(C(C)C(=O)O)cc1` (stereo not given) here?
A: 2.18% (inactive)
